Data published in PubChem BioAssay (NCATS).
Records with an inconclusive call do not appear. Active and inactive are the calls of the source. Calls follow the shape of the dose curve; as a rule, active = well fitted curve in the direction sought with a large enough effect; inconclusive = small, poorly fitted or top-dose-only effect, or another doubt; inactive = no such curve, though single readings can be large; an effect the other way counts as inactive or inconclusive.

What was measured:
[1] = Quantitative High-Throughput drug screen in 47 multiple myeloma cell lines against the NCATS MIPE library collection: OCIMY7_PLB cell viability assay (AID 1918987); settings: OCI-MY7 myeloma viability, CellTiter-Glo ATP, 48 h; viability (% of DMSO): at 45.8 µM (top of the series); also: nearly all actives have a fitted effect of over 65% in size; also: potency is read from the fitted curve at half-maximal effect
Method in brief: (§1)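 qHTS format: cells plated (500/well), pin-dosed with MIPE 4.0 compounds, kept 48 h at 37 °C. Readout was CellTiter-Glo luminescence, median RLU.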

[2] = Quantitative High-Throughput drug screen in 47 multiple myeloma cell lines against the NCATS MIPE library collection: OCIMY5_PLB cell viability assay (AID 1918988); settings: OCI-MY5 myeloma viability, ATP luminescence, 48 h; series mostly up to 45.8 µM; also: nearly all actives have a fitted effect of over 65% in size; also: potency is read from the fitted curve at half-maximal effect
Method in brief: as §1

[3] = Quantitative High-Throughput drug screen in 47 multiple myeloma cell lines against the NCATS MIPE library collection: SKMM1_PLB cell viability assay (AID 1919863); settings: SKMM1 myeloma viability, CellTiter-Glo ATP, 48 h; viability: stronger effect = lower value; also: nearly all actives have a fitted effect of over 35% in size; also: potency is read from the fitted curve at half-maximal effect
Method in brief: as §1

[4] = Quantitative High-Throughput drug screen in 47 multiple myeloma cell lines against the NCATS MIPE library collection: XG1_PLB cell viability assay (AID 1919866); settings: CellTiter-Glo ATP, 48 h; series mostly up to 45.8 µM; also: nearly all actives have a fitted effect of over 35% in size; also: potency is read from the fitted curve at half-maximal effect
Method in brief: as §1

[5] = Quantitative High-Throughput drug screen in 47 multiple myeloma cell lines against the NCATS MIPE library collection: UTMC2_PLB cell viability assay (AID 1919868); settings: CellTiter-Glo ATP luminescence, 48 h; viability (% of DMSO control): at 45.8 µM (top of the series); also: nearly all actives have a fitted effect of over 55% in size; also: potency is read from the fitted curve at half-maximal effect;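 as to viability (% of DMSO control): 100% = DMSO-only wells and 0% = media-only wells without cells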
Method in brief: as §1

[6] = Quantitative High-Throughput drug screen in 47 multiple myeloma cell lines against the NCATS MIPE library collection: PE2_PLB cell viability assay (AID 1919869); settings: PE2_PLB myeloma cells viability, ATP luminescence, 48 h; series mostly up to 45.8 µM; also: nearly all actives have a fitted effect of over 35% in size; also: potency is read from the fitted curve at half-maximal effect
Method in brief: as §1

[7] = Quantitative High-Throughput drug screen in 47 multiple myeloma cell lines against the NCATS MIPE library collection: KMS11_JCRBsus cell viability assay (AID 1919873); settings: KMS11 myeloma viability, CellTiter-Glo ATP luminescence, 48 h; series mostly up to 45.8 µM; also: nearly all actives have a fitted effect of over 50% in size; also: potency is read from the fitted curve at half-maximal effect
Method in brief: as §1

[8] = Quantitative High-Throughput drug screen in 47 multiple myeloma cell lines against the NCATS MIPE library collection: OPM1_PLB cell viability assay (AID 1918989); settings: CellTiter-Glo, 48 h; series mostly up to 45.8 µM; also: nearly all actives have a fitted effect of over 40% in size; also: potency is read from the fitted curve at half-maximal effect
Method in brief: as §1

[9] = Quantitative High-Throughput drug screen in 47 multiple myeloma cell lines against the NCATS MIPE library collection: U266_ATCC cell viability assay (AID 1919864); settings: U266 myeloma viability, CellTiter-Glo ATP luminescence, 48 h; series mostly up to 45.8 µM; also: nearly all actives have a fitted effect of over 35% in size; also: potency is read from the fitted curve at half-maximal effect;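 as to viability (% of DMSO control): 0% = media-only wells without cells and 100% = DMSO-only wells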
Method in brief: as §1

[10] = Quantitative High-Throughput drug screen in 47 multiple myeloma cell lines against the NCATS MIPE library collection: XG6_PLB cell viability assay (AID 1919865); settings: XG6 myeloma viability, CellTiter-Glo ATP luminescence, 48 h; series mostly up to 45.8 µM; also: nearly all actives have a fitted effect of over 40% in size; also: potency is read from the fitted curve at half-maximal effect
Method in brief: as §1

[11] = Quantitative High-Throughput drug screen in 47 multiple myeloma cell lines against the NCATS MIPE library collection: VP6_DJ cell viability assay (AID 1919867); settings: ATP luminescence, 48 h; series mostly up to 45.8 µM; also: potency is read from the fitted curve at half-maximal effect; nearly all actives have a fitted effect of over 40% in size
Method in brief: as §1

[12] = Quantitative High-Throughput drug screen in 47 multiple myeloma cell lines against the NCATS MIPE library collection: KMS28BM_JCRB cell viability assay (AID 1919874); settings: CellTiter-Glo ATP, 48 h; series mostly up to 45.8 µM; also: nearly all actives have a fitted effect of over 35% in size; also: potency is read from the fitted curve at half-maximal effect
Method in brief: as §1

[13] = Quantitative High-Throughput drug screen in 47 multiple myeloma cell lines against the NCATS MIPE library collection: PCM6_Riken cell viability assay (AID 1919870); settings: CellTiter-Glo ATP, 48 h; series mostly up to 45.8 µM; also: nearly all actives have a fitted effect of over 30% in size; also: potency is read from the fitted curve at half-maximal effect
Method in brief: as §1

[14] = Quantitative High-Throughput drug screen in 47 multiple myeloma cell lines against the NCATS MIPE library collection: OPM2_DSMZ cell viability assay (AID 1919872); settings: OPM2 myeloma viability, CellTiter-Glo ATP luminescence, 48 h; series mostly up to 45.8 µM; also: nearly all actives have a fitted effect of over 30% in size; also: potency is read from the fitted curve at half-maximal effect
Method in brief: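 Inhibition of cell viability is measured here. Each line was plated at 500 cells per well, treated with MIPE 4.0 drugs, kept 48 hours at 37C, then assayed for ATP content by CellTiter-Glo luminescence.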

[15] = Quantitative High-Throughput drug screen in 47 multiple myeloma cell lines against the NCATS MIPE library collection: RPMI8226_ATCC cell viability assay (AID 1919871); settings: RPMI8226 myeloma viability, CellTiter-Glo ATP luminescence, 48 h; series mostly up to 45.8 µM; also: nearly all actives have a fitted effect of over 30% in size; also: potency is read from the fitted curve at half-maximal effect
Method in brief: as §1

[16] = target: Cytochrome P450 3A4 (Homo sapiens) (UniProt P08684); test: qHTS for inhibitors of CYP3A4 against the NCATS DSHEA and TCM libraries (AID 1919971); settings: recombinant CYP3A4 enzyme activity, luminescence qHTS; series mostly up to 34.1 µM;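 also: % is scaled to controls: 0 for no effect and ±100 for the full control effect; inhibition lowers luminescence from luciferin made by CYP3A4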
Method in brief: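 Concentration-response screening with isoform-matched pro-luciferin substrates. The CYP reaction was initiated by NADPH regenerating solution and ran 30-45 min in darkness at room temperature.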

[17] = target: Cytochrome P450 2D6 (Homo sapiens) (UniProt P10635); test: qHTS for inhibitors of CYP2D6 against the NCATS DSHEA and TCM libraries (AID 1919972); settings: CYP2D6 enzymatic inhibition, luminescence qHTS; series mostly up to 34.1 µM; also: % is scaled to controls: 0 for no effect and ±100 for the full control effect
Method in brief: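 CYP2D6 enzyme with pro-luciferin substrate in manufacturer buffer (typically 100 mM KPO4), preincubated 15 min RT with substances (most at 19.5 nM upward); NADPH regeneration system (1x) started 30–45 min RT reaction; P450-Glo luminescence read after 30 min; quinidine as intraplate control.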

Cytochrome P450 2D6 (Homo sapiens), sequence (P10635 whole entry, looked up): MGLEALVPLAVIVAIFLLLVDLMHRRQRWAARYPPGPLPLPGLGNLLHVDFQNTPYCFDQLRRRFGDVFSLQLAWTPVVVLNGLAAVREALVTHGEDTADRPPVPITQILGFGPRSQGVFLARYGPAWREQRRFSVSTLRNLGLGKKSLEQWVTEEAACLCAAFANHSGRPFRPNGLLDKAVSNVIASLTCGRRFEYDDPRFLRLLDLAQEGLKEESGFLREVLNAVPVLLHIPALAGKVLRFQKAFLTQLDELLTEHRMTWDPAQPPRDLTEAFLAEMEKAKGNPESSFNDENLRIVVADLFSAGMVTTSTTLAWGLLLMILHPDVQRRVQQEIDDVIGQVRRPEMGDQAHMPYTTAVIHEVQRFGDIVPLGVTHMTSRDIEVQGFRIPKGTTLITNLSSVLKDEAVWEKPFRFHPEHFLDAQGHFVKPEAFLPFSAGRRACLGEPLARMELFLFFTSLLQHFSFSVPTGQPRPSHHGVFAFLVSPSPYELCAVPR
Cytochrome P450 3A4 (Homo sapiens), sequence (P08684 whole entry, looked up, canonical isoform): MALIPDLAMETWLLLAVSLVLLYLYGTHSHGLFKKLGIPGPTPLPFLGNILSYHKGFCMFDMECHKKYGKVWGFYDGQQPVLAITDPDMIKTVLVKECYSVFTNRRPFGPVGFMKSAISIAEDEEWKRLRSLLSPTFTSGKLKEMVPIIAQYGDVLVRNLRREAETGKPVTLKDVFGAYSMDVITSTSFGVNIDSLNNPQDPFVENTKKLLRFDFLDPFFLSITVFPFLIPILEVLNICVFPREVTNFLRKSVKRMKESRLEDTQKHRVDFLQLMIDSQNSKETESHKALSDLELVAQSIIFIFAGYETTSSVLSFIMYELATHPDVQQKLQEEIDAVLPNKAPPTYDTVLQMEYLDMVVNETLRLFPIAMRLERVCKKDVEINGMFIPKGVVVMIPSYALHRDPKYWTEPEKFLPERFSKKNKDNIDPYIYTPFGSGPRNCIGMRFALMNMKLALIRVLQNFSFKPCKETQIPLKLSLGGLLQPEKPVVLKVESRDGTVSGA

CON(C)C(=O)N1N=C(c2cc(F)ccc2F)S[C@]1(CCCN)c1ccccc1
inactive: Potency [1] | Potency [2] | viability [3] 61.2% | Potency [4] | Potency [5] | Potency [6] | Potency [7]

CCNC(=O)c1noc(-c2cc(C(C)C)c(O)cc2O)c1-c1ccc(CN2CCOCC2)cc1
active: Potency [1] 0.0469 µM | Potency [8] 0.0833 µM | Potency [9] 0.0332 µM | Potency [10] 0.132 µM | Potency [4] 0.0743 µM | Potency [11] 0.0372 µM | Potency [5] 0.0833 µM | Potency [6] 0.105 µM | Potency [7] 0.0235 µM | Potency [12] 0.0332 µM

CCOC(=O)[C@H]1O[C@H]1C(=O)N[C@@H](CC(C)C)C(=O)NCCC(C)C
active: Potency [2] 29.6 µM | Potency [9] 10.5 µM | Potency [10] 6.62 µM | Potency [13] 5.9 µM
inactive: Potency [1] | Potency [4] | Potency [6] | Potency [14] | Potency [12]

C=C1[C@H](n2cnc3c(=O)[nH]c(N)nc32)C[C@H](O)[C@H]1CO
inactive: Potency [10] | Potency [6] | Potency [15] | Potency [14]
active: Potency [1] 1.18 µM | Potency [8] 2.35 µM | Potency [9] 14.8 µM | Potency [4] 1.18 µM | Potency [11] 4.69 µM

CNC1CCC(N(Cc2cccc(-c3ccncc3)c2)C(=O)c2sc3ccccc3c2Cl)CC1 (centres undefined)
active: Potency [1] 10.5 µM | Potency [2] 18.7 µM | Potency [8] 8.33 µM | Potency [3] 18.7 µM | Potency [9] 16.6 µM | Potency [10] 8.33 µM | Potency [4] 9.35 µM | Potency [11] 8.33 µM | Potency [5] 10.5 µM | Potency [6] 10.5 µM | Potency [13] 8.33 µM | Potency [15] 26.4 µM | Potency [7] 8.33 µM

CN(C)c1nc(Cc2ccc(NC(=O)c3ccc(C(F)(F)F)cc3)cc2)nc(N(C)C)c1CC(=O)O
active: Potency [15] 6.62 µM
inactive: Potency [1] | Potency [8] | viability [3] 127% | Potency [9] | Potency [4] | Potency [6] | Potency [7] | Potency [12]

CO[C@H]1O[C@@H]2O[C@@]3(C)CC[C@@H]4[C@@H](C)CC[C@@H]([C@H]1C)[C@@]24OO3
active: Potency [1] 0.743 µM | Potency [8] 6.62 µM | Potency [10] 2.64 µM | Potency [4] 2.96 µM
inactive: Potency [9] | Potency [14]

CN(C)S(=O)(=O)c1ccc2c(c1)C(=Cc1cc3c([nH]1)CCCC3)C(=O)N2
active: Potency [1] 3.32 µM | Potency [2] 2.09 µM | Potency [11] 2.64 µM | Potency [5] 3.32 µM | Potency [6] 3.72 µM | Potency [15] 7.43 µM

Cc1c(C(=O)Nc2ccc(N3C[C@@H](C)O[C@@H](C)C3)nc2)cccc1-c1ccc(OC(F)(F)F)cc1
active: Potency [1] 9.35 µM | Potency [2] 20.9 µM | Potency [3] 26.4 µM | Potency [9] 5.9 µM | Potency [15] 16.6 µM | Potency [14] 23.5 µM
inactive: Potency [6] | Potency [13] | Potency [7] | Potency [12]

CNC(=O)[C@H](Cc1ccccc1)NC(=O)[C@H](CC(C)C)[C@H](CSc1cccs1)C(=O)NO
active: Potency [1] 14.8 µM | Potency [10] 7.43 µM | Potency [4] 9.35 µM | Potency [6] 16.6 µM | Potency [13] 13.2 µM | Potency [14] 18.7 µM
inactive: Potency [8] | viability [3] 98.7%

CCc1cccc(CC)c1NC(=O)N1Cc2[nH]nc(NC(=O)c3ccc(N4CCN(C)CC4)cc3)c2C1
active: Potency [1] 10.5 µM | Potency [2] 1.66 µM | Potency [8] 0.833 µM | Potency [3] 2.64 µM | Potency [10] 8.33 µM | Potency [4] 0.935 µM | Potency [11] 5.9 µM | Potency [5] 0.743 µM | Potency [6] 20.9 µM | Potency [7] 1.05 µM | Potency [12] 1.18 µM

CC(=O)NCCC(=O)N[C@@H](CCC(N)=O)C(=O)N[C@@H](CO)C(=O)N[C@@H](CCC(N)=O)C(=O)N[C@@H](CCC(N)=O)C(=O)N[C@H](C(=O)N[C@@H](Cc1ccccc1)C(=O)N[C@]1(C)CCCCCCC=CCCC[C@@](C)(C(=O)N[C@@H](CCC(N)=O)C(=O)N[C@@H](CC(N)=O)C(N)=O)NC(=O)[C@H](CC(C)C)NC(=O)[C@H](CC(C)C)NC(=O)[C@@H](CCCNC(=N)N)NC(=O)[C@H](Cc2c[nH]c3ccccc23)NC(=O)[C@H](CC(C)C)NC(=O)[C@H](CC(N)=O)NC1=O)[C@H](C)O
active: Potency [1] 20.9 µM | Potency [8] 26.4 µM | Potency [3] 16.6 µM | Potency [6] 20.9 µM | Potency [15] 9.35 µM
inactive: Potency [12]

C[C@@]1(C(=O)Nc2ccc(F)nc2)CCCN1c1nc(Nc2cc(C3CC3)[nH]n2)c2cccn2n1
active: Potency [1] 0.0743 µM | Potency [2] 0.118 µM | Potency [3] 1.48 µM | Potency [10] 0.0332 µM | Potency [4] 0.0743 µM | Potency [5] 0.0118 µM | Potency [6] 11.8 µM | Potency [7] 0.0296 µM

CC(C)(CO)[C@@H](O)C(=O)NCCC(=O)O
inactive: Potency [1] | Potency [2] | Potency [8] | viability [3] 102% | Potency [4] | Potency [6] | Potency [14] | Potency [7] | Potency [12] | outcome [16] | outcome [17]
active: Potency [10] 20.9 µM
